Results published in PubChem BioAssay AID651704 (Broad Institute, 2012).
Among all 350,000 compounds or so, about 1,600 (0.46%) were called active. This is one part of a sample in which actives are shown more often than they occur.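 How the source made its calls: active means every replicate reaching a set inhibition limit, whatever the replicate mean (cut at about 25% in these data); inconclusive means mean inhibition reaches that limit but some replicates miss it; inactive means the rest.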

target: Protein AF-9 (Homo sapiens) (UniProt P42568); assay: MLL-AF4/AF9 protein interaction blockers – biochemical, AlphaScreen, biotin-AF4 peptide, FLAG-AF9, single point, primary screen (AID 651704); settings: biotin-AF4 peptide binding to FLAG-AF9, at 10 µM, hits give high values;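 further: 0% = plate neutral control median and 100% = total signal loss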
Sequence (P42568 whole entry, looked up): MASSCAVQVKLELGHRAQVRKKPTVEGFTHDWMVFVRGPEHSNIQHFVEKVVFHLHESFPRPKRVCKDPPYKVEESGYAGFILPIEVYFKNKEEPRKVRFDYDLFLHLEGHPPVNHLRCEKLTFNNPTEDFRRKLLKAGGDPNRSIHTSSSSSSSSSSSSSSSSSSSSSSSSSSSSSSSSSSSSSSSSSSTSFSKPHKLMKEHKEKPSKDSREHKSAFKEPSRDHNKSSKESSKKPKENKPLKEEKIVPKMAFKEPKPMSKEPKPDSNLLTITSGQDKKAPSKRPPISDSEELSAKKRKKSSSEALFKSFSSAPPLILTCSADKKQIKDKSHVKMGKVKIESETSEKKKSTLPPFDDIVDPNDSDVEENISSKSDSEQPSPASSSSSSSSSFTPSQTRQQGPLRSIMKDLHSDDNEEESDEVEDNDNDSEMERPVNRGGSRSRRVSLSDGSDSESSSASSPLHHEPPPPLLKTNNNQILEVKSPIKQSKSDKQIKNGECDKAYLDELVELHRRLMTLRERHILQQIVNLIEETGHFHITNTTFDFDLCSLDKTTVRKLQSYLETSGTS

| Compound | inhibition |
| --- | --- |
| Cc1ccc(S(=O)(=O)NCC[C@H]2CC[C@H](NC(=O)c3ccccn3)[C@H](CO)O2)cc1 | 1.07% (inactive) |
| Cc1cccc(-c2ccc([C@@H]3[C@H]4CN(C(=O)c5ccccc5)CC(=O)N4[C@H]3CO)cc2)c1 | 2.35% (inactive) |
| CCOC(=O)c1[nH]ncc1CN1CCCC(C(=O)c2ccc(OC)cc2C)C1 (centres undefined) | -1.02% (inactive) |
| CCS(=O)(=O)N1CCC(N2CCN(c3ccccc3)CC2)CC1 | -4.72% (inactive) |
| COc1ccccc1-c1cnc2c(c1)C(=O)N([C@H](C)CO)C[C@H](C)[C@@H](CN(C)CC1CCOCC1)O2 | -1.31% (inactive) |
| CC(C)C#Cc1ccc([C@H]2[C@@H](CO)N3C(=O)CN(C(=O)Cc4ccccc4)C[C@H]23)cc1 | -0.595% (inactive) |
| CO[C@@H]1CN(C)C(=O)c2ccc(NC(=O)C3CC3)cc2OC[C@H](C)N(C(=O)c2ccccc2)C[C@@H]1C | -0.663% (inactive) |
| Cc1ccc2c(c1)C1CN(C)CCC1N2C(=S)Nc1ccc(OC(F)F)cc1 (centres undefined) | 5.25% (inactive) |
| CCC(=O)Nc1ccc2c(c1)C(=O)N(C)[C@@H]1CC[C@@H](CC(=O)NCCN3CCCCC3)O[C@@H]1CO2 | 0.544% (inactive) |
| COc1ccc(-c2ccc3[nH]c4c(c3c2)CCN2C[C@H]3[C@H](C)ON(C)[C@H]3C[C@@H]42)cc1 | 27.4% (active) |
| Cc1ccccc1S(=O)(=O)N1CC[C@H]2[C@H](CO)Nc3ccc(-c4cccc(F)c4)cc3[C@H]21 | -2.53% (inactive) |
| CCC(=O)N1C[C@@H](C)[C@H](OC)CN(C)C(=O)c2cc(NC(=O)NC3CCCC3)ccc2OC[C@H]1C | -2.77% (inactive) |
| COc1ccccc1NC(=O)N1CC(=O)N2[C@H](CO)[C@@H](c3ccc(C#Cc4ccc(F)cc4)cc3)[C@H]2C1 | 2.6% (inactive) |
| COc1ccc2c3c(n(C)c2c1)[C@@H](CO)N(Cc1ccncc1)CC31CN(C(=O)C2CCCCC2)C1 | -2.52% (inactive) |
| CO[C@@H]1CN(C)C(=O)c2ccc(NC(C)=O)cc2OC[C@@H](C)N(Cc2ccc(-c3ccccn3)cc2)C[C@H]1C | 2.32% (inactive) |
| CCN(CC)c1ccc(/C=N/NC(=O)c2cnccn2)c(O)c1 | -1.45% (inactive) |
| Cc1ccc(S(=O)(=O)Nc2ccc3c(c2)C(=O)N([C@H](C)CO)C[C@@H](C)[C@@H](CN(C)C(=O)CCC(F)(F)F)OCCCC[C@@H](C)O3)cc1 | -0.265% (inactive) |
| Cc1ccccc1C(=O)Nc1ccc(N2CCCCCC2)cc1 | 27.9% (active) |
| C/C(=N/NS(=O)(=O)c1ccccc1)c1ccc(NC(=O)C(F)(F)F)cc1 | 1.28% (inactive) |
| CN(C)C(=O)c1cccc(-c2ccc([C@H]3[C@H](CO)N4C(=O)CN(C(=O)C5CCCCC5)C[C@@H]34)cc2)c1 | -3% (inactive) |
| Cc1ccccc1C(=O)N1CCN(c2ccc(NC(=O)c3cccs3)cc2)CC1 | 0.817% (inactive) |
| O=C(C[C@H]1CC[C@H]2[C@@H](COC[C@H](O)CN2C(=O)c2ccncc2)O1)NCc1cc(F)cc(F)c1 | -16% (inactive) |

| Compound | inhibition |
| --- | --- |
| O=C(c1ccc(F)cc1)N1CCC(n2nnc3ccccc32)CC1 | -0.54% (inactive) |
| O=C(C[C@@H]1C=C[C@H](NC(=O)Nc2ccccc2F)[C@@H](CO)O1)NCc1ccccc1 | -2.34% (inactive) |
| CC(O)c1ccc(OCCN(C)c2ccccn2)cc1 (centres undefined) | -3.42% (inactive) |
| C[C@H]1CN([C@@H](C)CO)C(=O)Cc2cc(N(C)C)ccc2O[C@@H]1CN(C)Cc1ccc(-c2ccccc2)cc1 | 51.6% (active) |
| Cc1noc(C)c1S(=O)(=O)N(C)C[C@@H]1OCCCC[C@H](C)Oc2ccc(NC(=O)NC(C)C)cc2C(=O)N([C@H](C)CO)C[C@@H]1C | 1.67% (inactive) |
| COc1ccc(N2CCN(C3CCCCC3NS(=O)(=O)c3ccccc3)CC2)cc1 (centres undefined) | 36.3% (active) |
| Cc1ccc(S(=O)(=O)N2C[C@@H](O)COC[C@@H]3O[C@H](CC(=O)NCCCN(C)C)CC[C@H]32)cc1 | -2.12% (inactive) |
| CCCNC(=O)N1C[C@H](C)[C@@H](OC)CN(C)C(=O)c2ccc(NC(=O)CC)cc2OC[C@@H]1C | -2.2% (inactive) |
| O=C(Nc1ccccc1)C1CCN(C(=O)c2ccc(Br)cc2)CC1 | -2.26% (inactive) |
| CO[C@@H]1CN(C)C(=O)c2ccc(NC(=O)c3ccccc3F)cc2OC[C@@H](C)N(CC2CCOCC2)C[C@H]1C | 1.64% (inactive) |
| C[C@H](CO)N1C[C@H](C)[C@@H](CN(C)Cc2ccc(Oc3ccccc3)cc2)Oc2ccc(NS(=O)(=O)c3ccc(F)cc3)cc2CC1=O | 1.77% (inactive) |
| C[C@@H]1CCCCO[C@H](CN(C)C(=O)Nc2ccc(C(F)(F)F)cc2)[C@@H](C)CN([C@@H](C)CO)C(=O)c2cc(NS(=O)(=O)c3cccs3)ccc2O1 | 2.48% (inactive) |
| O=C(CC1CC1)Nc1ccc2c(c1)[C@@H]1C[C@@H](CC(=O)NC3CCCCC3)O[C@H](CO)[C@@H]1O2 | 0.025% (inactive) |
| COc1ccccc1NC(=O)Nc1ccc2c(c1)OC[C@H](C)NC[C@H](C)[C@@H](OC)CN(C)C2=O | 1.19% (inactive) |
| CCNC(=O)C[C@@H]1CC[C@@H]2[C@H](COC[C@H](O)CN2S(=O)(=O)c2ccc(Oc3ccccc3)cc2)O1 | -1.5% (inactive) |
| COc1ccc(C(=O)C2CCCN(Cc3ccc4nonc4c3)C2)c(C)c1 (centres undefined) | 29.4% (active) |
| Nc1ccc(C(=O)Nc2ccccc2N)cc1 | -0.363% (inactive) |
| O=C(Nc1nnc(SCc2ccccc2Cl)s1)c1cccc([N+](=O)[O-])c1 | 48% (active) |
| C[C@H](CO)N1C[C@H](C)[C@H](CN(C)Cc2ccccc2)OCCCC[C@H](C)Oc2ccc(NC(=O)Cc3ccccc3)cc2C1=O | 3.76% (inactive) |
| CCCC#Cc1ccc([C@@H]2[C@@H](CO)N3C(=O)CN(C(=O)c4ccncc4)C[C@@H]23)cc1 | -2.52% (inactive) |
| O=C(N/N=C/c1sc(N2CCCCC2)nc1-c1cccs1)c1cccnc1 | 26.1% (active) |
| CO[C@@H]1CN(C)C(=O)c2ccc(NC(=O)NC(C)C)cc2OC[C@@H](C)N(C)C[C@H]1C | -3.29% (inactive) |
